Screening data from PubChem BioAssay.
PostGolgi ctrl = inhibits growth of the yeast control strain. efflux-deficient yeast background strain, growth absorbance A615, 16 h. inhibition, % at 10 µM. actives 5% (n = 98,000). AID 738
PostGolgi yeast = growth inhibition of a yeast mutant, post-Golgi transport screen; post-Golgi transport phenotypic cell assay; inhibition, % at 10 µM; actives 0.9% (n = 98,000); AID 739;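 note: yeast cells grown in 1536-well plates; yeast grown about 18 h at 30C before absorbance read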
CYP2C9 activ = activators of human CYP2C9. P11712. recombinant CYP2C9, luciferin-H conversion, luminescence; active compounds read high; factor 1 = untreated enzyme, 0 = blocked. activation factor at 5 µM. actives 1.4% (n = 96,000). AID 1024;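 active = activation factor of 2 or more for CYP2C9 at a 5 µM dose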
Target sequence (P11712 whole entry, looked up): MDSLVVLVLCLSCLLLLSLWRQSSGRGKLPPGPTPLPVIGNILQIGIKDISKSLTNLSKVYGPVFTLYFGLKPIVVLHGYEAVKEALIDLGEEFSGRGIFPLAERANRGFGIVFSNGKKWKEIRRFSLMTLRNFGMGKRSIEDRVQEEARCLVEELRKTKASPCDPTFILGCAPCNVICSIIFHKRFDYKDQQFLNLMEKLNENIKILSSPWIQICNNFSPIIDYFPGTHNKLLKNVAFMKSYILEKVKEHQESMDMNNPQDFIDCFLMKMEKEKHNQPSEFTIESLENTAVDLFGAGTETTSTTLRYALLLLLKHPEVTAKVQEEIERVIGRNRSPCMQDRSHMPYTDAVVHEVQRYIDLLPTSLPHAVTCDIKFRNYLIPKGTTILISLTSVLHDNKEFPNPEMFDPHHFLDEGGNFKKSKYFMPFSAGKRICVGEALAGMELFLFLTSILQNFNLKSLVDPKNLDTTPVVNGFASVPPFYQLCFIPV
CYP2C19 inh = human CYP2C19 inhibition | P33261 | CYP2C19 Supersomes, luciferin-H EGE luminescence, 30 min | inhibition, % at 5 µM | actives 21% (n = 96,000);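 active = CYP2C19 inhibition above a set limit at 5 µM in the primary screen, cut at about 50% in these data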
CYP2C9 inh = inhibitors of human CYP2C9 | inhibition, % at 5 µM | actives 20% (n = 96,000) | AID 777 | CYP2C9 Supersomes, luciferin-H conversion, luminescence | P11712;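 active = blocking of liver enzyme CYP2C9 beyond about 50% at 5 µM, limit read from the data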
CYP2C19 act = activators of human cytochrome P450 2C19; activation factor at 5 µM; recombinant CYP2C19, luciferin-H EGE luminescence; active compounds read high; 0 = fully inhibited enzyme, 1 = untreated enzyme; 96,000 tested, under 10 active;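 active = activation factor of at least 2 at 5 µM in the primary screen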
Of the large screens only hits and unclear results are named; the others gave an inactive call. Hits are enriched below; roughly 32% of the tested compounds scored in any of these assays. Cut-off read from the data, not from the text of the source, unless noted: active = inhibition above about 30%; inactive = the rest.

N#Cc1cn(-c2ccccc2)nc1-c1cc2ccccc2oc1=O	PostGolgi yeast 36
N#Cc1ccc(Nc2ccccc2)c(N)c1	none
Cc1cc(C(=O)NCc2cccnc2)cs1	none
CCOC(=O)c1nc(N)c(C(=O)OCC)[nH]1	none
CCc1ccc(NC(=O)c2onc(C)c2Cl)cc1	none
Cc1cc(N2CCN(C)CC2)nc2ccc(NC(=O)CCC(=O)NCc3ccco3)cc12	none
Cc1cccc2cc(CN(Cc3ccco3)C(=O)c3ccncc3)c(=O)[nH]c12	CYP2C19 inh 98.0, CYP2C9 inh 94.5
CCOC(=O)c1cnn(-c2ccccc2)c1-n1cccc1C(=O)C(=O)Nc1ccccc1	PostGolgi ctrl 31, CYP2C9 inh 72
CCOC(=O)N1CCN(C(=O)CSc2nc(-c3cccc(C)c3)ns2)CC1	CYP2C9 inh 69
Cc1nc(-c2cccc(S(=O)(=O)N3CCCCCC3)c2)cs1	CYP2C19 inh 95, CYP2C9 inh 66
CCOc1ccc(N=CC2=C(O)CC(C)(C)CC2=O)cc1	none
CCn1nc(NC(=O)c2ccncc2)c2cc3ccc(C)cc3nc21	CYP2C19 inh 63, CYP2C9 inh 60
O=C(Nc1ccccc1C(=O)OCc1nnc(-c2ccccc2)o1)c1ccco1	PostGolgi ctrl 48, CYP2C19 inh 76, CYP2C9 inh 95
O=C(COC(=O)c1c[nH]c(=O)[nH]c1=O)NCc1ccccc1	none
ON1C(c2ccccc2C(F)(F)F)N(O)[C@H]2CCCC[C@H]21 (stereo not given in full)	none
CCOC(=O)N1CCC(NC(=O)Cn2ncc3c2-c2cc(C)ccc2OC3)CC1	none
CCN(CC)c1cccc(OC2=NS(=O)(=O)c3ccccc32)c1	none
O=C(CN(Cc1ccco1)C(=O)CNS(=O)(=O)c1ccccc1)NCc1ccccc1	CYP2C19 inh 61
CSc1nnc(-c2cc3ccccc3cc2O)n1C	none
Cn1c(C(=O)N(Cc2ccccc2)Cc2cccs2)cc2sccc21	CYP2C9 inh 73
S=C(NCCSCc1ccc(Cl)cc1)Nc1ccccc1	CYP2C19 inh 51.3, CYP2C9 inh 52.1
COc1ccc(OC)c(C2C(C(C)=O)=C(O)C(=O)N2Cc2cccnc2)c1 (stereo not given)	none
CCOC(=O)C(Cc1c[nH]c2ccccc12)NC(=O)c1ccco1 (stereo not given)	CYP2C19 inh 78, CYP2C9 inh 72
CC(C)[C@H](N)c1nnc(SCc2ccc(Cl)cc2)o1	CYP2C19 inh 96
N#CC1=C2SCCN2C(=O)C(C#N)C12CCCCC2 (stereo not given)	none
CCCCn1c(N)c(Sc2ccc(C)cc2)c(=O)[nH]c1=O	CYP2C19 inh 52.9
COc1ccc(CC(=O)OCC(=O)Nc2ccc(Cl)cn2)cc1	none
CCOC(=O)Cn1nnnc1C(CC)N(Cc1cc2c(C)cc(C)cc2[nH]c1=O)C1CCCC1 (stereo not given)	none (no result: PostGolgi ctrl, PostGolgi yeast)
N#Cc1c(NC(=S)NC(=O)Cc2cccs2)sc2c1CCCCC2	CYP2C9 inh 89
COc1ccc(OC)c(S(=O)(=O)N2CCC(C(=O)NC(C)c3ccccc3)CC2)c1 (stereo not given)	CYP2C9 activ 2.9
NC(=O)C1CCCN(S(=O)(=O)c2ccc(Br)cc2)C1 (stereo not given)	CYP2C19 inh 58.6
C=CCc1c(C)nc(SC(C)C)[nH]c1=O	none
COCC(C)n1c(SCc2nc(N)nc(Nc3ccccc3C)n2)nc2ccccc2c1=O (stereo not given)	CYP2C19 inh 74, CYP2C9 inh 95
CCc1cccc(NC(=O)CS(=O)Cc2nc(-c3ccc(C)cc3)oc2C)c1 (stereo not given)	PostGolgi ctrl 34, CYP2C19 inh 77, CYP2C9 inh 88
CCn1c(COc2ccccc2)nnc1SCC(=O)c1cccc([N+](=O)[O-])c1	none
CCCCCCn1c(=O)c(-c2nc3ccccc3c(=O)[nH]2)c(O)c2ccccc21	none (no result: PostGolgi ctrl, PostGolgi yeast)
CC(=O)Oc1c(S(=O)(=O)c2ccc(C)cc2)c(C)nn1-c1ccccc1	CYP2C9 inh 78.1
CCOC(=O)C1CCCCN1Cc1ccc(C(F)(F)F)cc1 (stereo not given)	CYP2C19 inh 97.0, CYP2C9 inh 62.2
Cc1ccc(S(=O)(=O)N2CCN(C(=O)N3CCOCC3)C2C)cc1 (stereo not given)	none
CCSc1c(C(=O)NC)ccc2c1C(=O)c1ccccc1C2=O	none
O=C(NC1CCCCC1)C(c1ccco1)N(Cc1cccnc1)C(=O)C1COc2ccccc2O1 (stereo not given)	PostGolgi ctrl 30, CYP2C19 inh 84, CYP2C9 inh 76
CN(Cc1ccccc1)C(=O)CCn1c(=O)oc2ccccc21	CYP2C19 inh 93
C=CCn1c(CCCNC(=O)C(C)(C)C)nc2ccccc21	PostGolgi ctrl 30
O=C(COC(=O)Cc1ccsc1)NC1CCCCCC1	CYP2C19 inh 74
Cc1oc(-c2ccc3c(c2)OCCO3)cc1C(=O)O	CYP2C19 inh 88.1, CYP2C9 inh 72.0 (no result: PostGolgi ctrl, PostGolgi yeast)
CCCn1nnc(NC(=O)c2ccc(OC)cc2)n1	none
N#CC(C(=O)NCCc1ccccc1)c1nc2ccccc2nc1N1CCOCC1 (stereo not given)	none
CCCCn1nc2cc(C(=O)NCC3CC3)ccc2c1OCC	none
CCC(C)NS(=O)(=O)c1ccc(OCC(=O)Nc2ccc3c(c2)OCO3)cc1 (stereo not given)	none
OC(CN1CCN(c2ccccc2)CC1)Cn1c2ccccc2c2ccccc21 (stereo not given)	PostGolgi ctrl 36
CCCn1c(/C=C/c2ccccc2)nc2ccccc21	CYP2C19 inh 51
CCC(=O)Nc1ccc(-c2nnc(-c3ccccc3)o2)cc1	PostGolgi ctrl 40
CCCN1C2=NCCCN2c2ccccc21	PostGolgi ctrl 38.5
CC(C)Oc1cc(NC(=O)CSCC(=O)Nc2cccc(C(F)(F)F)c2)c(Cl)cc1Cl	none
CCCn1c(C)cc(/C=C(\C#N)C(=O)OCC(=O)NC(=O)NC(C)(C)C)c1C	none
COc1ccc(NC(C)=O)cc1NC(=O)CN1CCN(C(=O)c2ccco2)CC1	none
O=C(Nc1ccc2c(c1)Cc1ccccc1-2)c1ccco1	none
CC1=C(C#N)c2nc(N)c(C#N)c(C)c2/C1=C\c1ccc(C)cc1	PostGolgi ctrl 100, PostGolgi yeast 104
COc1cc(C(=O)n2nc(C)cc2C)ccc1O	none
CCCn1nnc(NC(=O)c2cc(Br)cc(Br)c2OC)n1	CYP2C19 inh 83
Cc1ccc(C(=O)COC(=O)c2cnccn2)cc1	none
Cc1cc(S(=O)(=O)N2CCN=C2c2ccccc2)ccc1F	CYP2C19 inh 95, CYP2C9 inh 65
Cc1ccc(C)c(N2CCN(c3nc4ccccc4c(=O)n3Cc3ccccc3)CC2)c1	none
O=C(CN(Cc1ccco1)C(=O)CNS(=O)(=O)c1ccc(F)cc1)NCCc1ccccc1	CYP2C19 inh 65, CYP2C9 inh 61
O=C(NC1CCCC1)C(NS(=O)(=O)c1cccc2nsnc12)c1ccccc1 (stereo not given)	CYP2C9 inh 50
